Most compounds without a hit are left out; they make up all but 19% or so of the library.
DT40 TDP1 no CPT: qHTS for Inhibitors of human tyrosyl-DNA phosphodiesterase 1 (TDP1): qHTS in cells in absence of CPT. DT40 Tdp1-/- hTDP1 cells, no CPT, ATP luminescence, 48 h. Potency, µM (titrated, usually from 46.2 µM), most hits filed as inhibitors. actives 15% (n = 420,000); also: nearly all actives have a fitted effect of over 55% in size
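Growth of hTDP1-complemented DT40 Tdp1-knockout cells is measured by ATP luminescence after at least 48 hr compound exposure at 37 °C, with DMSO substituting for the 20 nM CPT used in the parallel screen.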
IL1B secr inh: inflammasome signaling inhibition, IL-1 beta readout; actives 4.7% (n = 360,000); activity change, % at 57.5 µM; THP-1 LPS/ATP IL-1B secretion, AlphaLISA, 16 h; active compounds read low; AID 743279; in the data active = activity change below about -50%; inconclusive = mostly about -30% to -49%
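Secreted IL-1B measured by AlphaLISA bead assay after 16 h compound exposure of THP-1 cells; compounds (final up to 57.5 uM) added 1 h before LPS (250 ng/mL) and ATP (1.25 mM) stimulation; lower signal means less secretion.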
TDP1 cell CPT: growth inhibition of DT40 Tdp1-/-;hTDP1 cells with camptothecin (screen for TDP1 inhibitors) | chicken DT40 Tdp1-/-;hTDP1 cells + 20 nM CPT, ATP luminescence, 48 h | Potency, µM (highest dose often 46.2 µM), hits mostly inhibitors | actives 12% (n = 420,000) | AID 686979; also: nearly all actives have a fitted effect of over 55% in size
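Cell growth measured by CellTiter-Glo luminescence after a minimum 48 h, 37 C compound exposure with 20 nM CPT in Tdp1-knockout DT40 cells stably expressing hTDP1, seeded 400/well; qHTS titration format.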
HT1080 IDH1KD tx: toxicity to HT-1080 IDH1 knockdown cells (counter line); Potency, µM (doses to about 46.1 µM), actives largely listed as cytotoxic; AID 686971; HT-1080 IDH1 knockdown viability, ATP luminescence, 48 h; actives 2% (n = 360,000)
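After a 2 h attachment period, IDH1KD HT-1080 cells took pin-transferred compound for 48 h at 37 °C; ATP-based luminescence after 10 min room-temperature reagent incubation reported viability.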
HT1080NT lethal: kills 2HG-producing HT-1080-NT fibrosarcoma cells | actives 1.6% (n = 360,000) | Potency, µM (series often up to 46.1 µM), usual class: cytotoxic | HT-1080-NT fibrosarcoma viability, CellTiter-Glo ATP luminescence, 48 h;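 also: NT is the 2HG producing partner of a matched IDH1 knockdown line; nearly all actives have a fitted effect of over 55% in size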
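Compounds were tested in concentration-response format on HT-1080-NT cells for 48 hours at 37 degrees C. Cell viability came from CellTiter-Glo luminescence; curves were classified by r2, response magnitude and activity.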
Hits are given with their value; n = inactive; u = inconclusive; x = not tested or not shown; [ ] = another dose, or the depositor's remark. Unless noted, calls follow the shape of the dose curve; as a rule, active = well fitted curve in the direction sought with a large enough effect; inconclusive = small, poorly fitted or top-dose-only effect, or another doubt; inactive = no such curve, though single readings can be large; an effect the other way counts as inactive or inconclusive.

SMILES	DT40 TDP1 no CPT	IL1B secr inh	TDP1 cell CPT	HT1080 IDH1KD tx	HT1080NT lethal
COc1cccc(C(=O)NCCCc2ccccc2)c1OC	n	n	n	n	n
CCCN(CCC)CCNC(=O)c1cc(-c2ccc(Br)s2)nc2ccccc12	u	x	18µM	x	x
CCCC(C(=O)NCc1ccco1)N(Cc1ccco1)C(=O)CNS(=O)(=O)c1ccccc1 (centres undefined)	n	n	n	n	n
O=C1CS(=O)(=O)c2ccccc2N1	n	n	n	n	n
CCOc1cccc(CNCCCSc2nnnn2C)c1	n	x	n	x	x
Cc1c([N+](=O)[O-])cc(C(=O)Oc2cccc(C(=S)N3CCOCC3)c2)cc1[N+](=O)[O-]	n	n	n	n	n
CCNc1ccc(Br)cc(C(=O)/C=C/c2ccc3c(c2)OCO3)c1=O	u	n	29µM	n	n
CCC(=O)NC(c1cccs1)c1cc(Cl)c2cccnc2c1O (centres undefined)	3.3µM	n	4.6µM	u	u
CCc1nn2c(=O)cc(COC(=O)c3ccccc3NC(=O)COc3ccc(C)c(C)c3)nc2s1	6.5µM	x	5.2µM	x	x
CC/C(=C\C(=O)c1ccncc1)Nc1ccc(O)cc1	20.6µM	u	u	n	n
CCOC(=O)N1CCN(C(=O)CCSc2ccc(C)cc2)CC1	23.1µM	n	23.1µM	n	n
Cc1ccc(NC2=C(Cl)C(=O)c3ccccc3C2=O)cc1	13µM	n	8.2µM	n	n
COc1ccc(CCNc2ncnc3sc(C(=O)N4CCCCC4)c(C)c23)cc1OC	18µM	x	n[9.04 µM]	x	x
O=C(Nc1ccc(F)cc1F)c1ccc(-n2cccn2)nc1	u	n	u	n	n
Cc1cc(Cl)cc(Cl)c1OCC(=O)NCc1ccco1	18µM	u	u	n	n
CCOC(=O)CSc1nc2ccc(NC(=O)c3ccc(F)cc3)cc2s1	n	x	n	x	x
CCOC(=O)C1(C)CCCN(C(=O)Cc2ccc3ccccc3c2)C1 (centres undefined)	9.2µM	n	29µM	n	n
Cc1ccc(CNC(=O)C2CCCCC2C(=O)O)cc1 (centres undefined)	n	n	n	n	n
NC(=O)c1ccccc1NC(=O)/C=C/c1ccccc1	20.6µM	n	u	n	n
COc1ccc(N2C(=O)C3C(C2=O)C(C(=O)c2ccc(Cl)cc2)N2CCCC32)cc1 (centres undefined)	u	x	u	18µM	13µM
COc1ccc(OCc2cc(C(=O)NCCN3CCCC(O)C3)no2)c(Cl)c1 (centres undefined)	n	n	n	n	n
O=C(NCCc1ccccc1)c1ccc2c(c1)N(Cc1ccccc1)C(=O)CS2=O (centres undefined)	u	n	u	n	n
COc1cc(/C=C/C(=O)O)cc(S(=O)(=O)N2CCc3ccccc3C2)c1OC	n	n	n	n	n
COc1cccc(/C=C/C(=O)OCC(=O)NCCNC(=O)COC(=O)/C=C/c2cccc(OC)c2)c1	u	n	u	n	n
CCOc1ccccc1NC(=O)C1CCCN(S(=O)(=O)c2ccc(OC)c(C)c2)C1 (centres undefined)	16µM	n	u	n	n
SMILES	DT40 TDP1 no CPT	IL1B secr inh	TDP1 cell CPT	HT1080 IDH1KD tx	HT1080NT lethal
Cc1ccc(CN2C(=O)C(CC(C)C)Nc3ncnc(N4CCN(c5ccccc5)CC4)c32)cc1 (centres undefined)	21µM	u	15µM	n	n
CCCN1CCN(CCCNC(=O)c2cc3c(=O)[nH]c4ccccc4c3s2)CC1	u	n	u	n	n
COCCNC(=O)c1ccc2c3n(nc2c1)-c1ccc(Cl)cc1CO3	21µM	n	u	n	n
Cc1cccc(N2CCN(C(c3ccncc3)c3nnnn3C(C)(C)C)CC2)c1C (centres undefined)	18.4µM	u	n	n	n
CC(C)c1ccc(NC(=O)CSc2ncccc2C(=O)Oc2cccc([N+](=O)[O-])c2)cc1	u	n	u	u	u
CC(C)N(Cc1ccccc1)C(=O)Cn1ncc2c3ccccc3n(Cc3ccccc3)c2c1=O	18.4µM	x	u	x	x
Cc1ccc(C(=O)C(OC(=O)CN2C(=O)c3ccccc3C2=O)c2ccccc2)cc1C (centres undefined)	n	n	n	n	n
COc1ccc(CC(Cc2ccc(OC)c(OC)c2)NC=O)cc1OC	n	n	n	n	n
CC1(C)C(=O)C2(CCCCC2)C(=O)OC1c1cccn1-c1ccc([N+](=O)[O-])cc1 (centres undefined)	u	n	u	n	n
O=C(CSCc1c(F)cccc1Cl)Nc1ccccc1C(=O)N1CCOCC1	n	n	n	n	n
Cc1ccc(SCC(=O)OCC(=O)N(CC(C)C)c2c(N)n(Cc3ccccc3)c(=O)[nH]c2=O)c(C)c1	u	n	u	23.1µM	u
CC1CCCCN1C(=S)Nc1ccc(S(=O)(=O)N2CCCCC2)cc1 (centres undefined)	u	n	u	n	n
COc1ccccc1N1CCN(C(=O)Cn2ncc3c(=O)oc4ccc(C)cc4c32)CC1	u	x	n	x	x
COc1ccc(CNCC(O)(c2ccccc2)c2ccc(F)cc2)cc1 (centres undefined)	15µM	-89	21µM	u	n
COc1ccc(Cc2c(-c3cccc(Br)c3)nc3ccc(Cl)cn23)c(C)c1	u	n	n	n	n
CCCC(=O)NCCc1nc2ccccc2n1CC(=O)c1ccccc1	n	n	n	n	n
COc1ccc(N2CCN(C(c3ccccc3F)c3sc4nc(-c5ccco5)nn4c3O)CC2)cc1 (centres undefined)	n	x	n	x	x
Cc1cc(NC(=O)c2cccc3c2C(=O)N(C2CCCCC2)C3)ccc1Br	n	n	n	n	n
CN1CCC(N(C)S(=O)(=O)c2ccc(NC(=O)COc3ccc(Br)cc3Cl)cc2)CC1	16µM	-63	26µM	18µM	16µM
COc1cc(Nc2cccc(-c3ccccc3)n2)cc(OC)c1OC	u	n	18µM	u	n
Cc1oc(-c2ccccc2F)nc1CN1CCC(C(=O)NCCC2=CCCCC2)CC1	23µM	n	u	n	n
COCCN(C(=O)COC(=O)c1cc2c(s1)CCCC2)c1c(N)n(Cc2ccccc2)c(=O)[nH]c1=O	n	n	n	n	n
CCN(C(=O)C(NS(=O)(=O)c1cccc2nsnc12)c1ccccc1)c1ccccc1 (centres undefined)	23µM	x	u	x	x
CSc1ccccc1OCc1cc(C(=O)NCCCn2nc(C)cc2C)no1	21µM	n	16µM	n	n
CN(Cc1cccc(Cl)c1)C(=O)C1CCC(=O)N(C2CC2)C1 (centres undefined)	n	n	n	n	n
C=CCn1c(C)nnc1SCC(=O)N1CCN(S(=O)(=O)c2ccccc2)CC1	n	n	n	n	n
